Assay results reported in PubChem BioAssay (Tox21).
Results filed as inconclusive are left out. Active and inactive are the calls of the source. Unless noted, calls follow the shape of the dose curve; as a rule, active = well fitted curve in the direction sought with a large enough effect in the repeat runs; inconclusive = weak or mixed curves; inactive = no such curve, though single readings can be large; an effect the other way counts as inactive or inconclusive.

Columns and labels:
[1] = qHTS assay to identify small molecule antagonists of the sonic hedgehog signaling (Shh) pathway (AID 1259369; calls by dose curve; also: nearly all actives have a fitted effect of over 45% in size)
How it was run: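 Read-out is luminescence from a firefly luciferase gene controlled by the Gli1 response element, in 3T3Gli1-Luc cells pre-incubated 4hr then exposed to compounds and conditioned medium for 24hr.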

[2] = qHTS assay to identify small molecule agonists of the androgen receptor (AR) signaling pathway in the presence of an antagonist - cell viability counter screen (AID 1259379);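 also: MDA-kb2 human breast cancer cells carrying an MMTV luciferase reporter; series mostly up to about 92 µM; nearly all actives have a fitted effect of over 25% in size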
How it was run: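 Each compound was tested at 15 concentrations on MDA-kb2 cells in the presence of 3.0uM nilutamide. Viability was measured by CellTiter-Fluor fluorescence after a 16 hr incubation at 37C in a CO2-free atmosphere.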

[3] = qHTS assay to identify small molecule agonists of the estrogen receptor beta (ER-beta) signaling pathway - cell viability counter screen (AID 1259380); also: nearly all actives have a fitted effect of over 30% in size
How it was run: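 Compounds dissolved in DMSO were pin-transferred onto ER-beta-UAS-bla HEK293T cells that had settled 6 hr, and exposure ran 16 hr at 37C. Following the reporter read, CellTiter-Glo luminescence after 30 min at room temperature indicated cytotoxicity.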

[4] = qHTS assay to identify small molecule antagonists of the estrogen receptor beta (ER-beta) signaling pathway - cell viability counter screen (AID 1259382);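 also: HEK293T cells carrying ER-beta-UAS-bla reporter stimulated with estradiol; series mostly up to about 92 µM; nearly all actives have a fitted effect of over 55% in size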
How it was run: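 CellTiter-Glo ATP luminescence measured after the LiveBLAzer read in the same wells; ER-beta-UAS-bla HEK293T cells, 16 hr compound treatment with 1nM 17-beta-estradiol agonist at 37C, 5% CO2.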

[5] = qHTS assay to identify small molecule agonists of the estrogen receptor alpha (ER-alpha) signaling pathway in the presence of an antagonist - cell viability counter screen (AID 1259386);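 also: series mostly up to about 92 µM; cells exposed to compounds for 22 h at 37 °C before the viability read; nearly all actives have a fitted effect of over 30% in size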
How it was run: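 Using estrogen-depleted VM7Luc4E2 cells, the 15-concentration compound series was applied together with 10.0nM ICI-182,780 and incubated 22hr at 37C/5% CO2. Cell viability was then scored by CellTiter-Fluor.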

[6] = biological target: Progesterone receptor (Homo sapiens) (UniProt P06401); test: qHTS assay to identify small molecule antagonists of the progesterone receptor (PR) signaling pathway (AID 1346795; active = well fitted inhibition curve with a large enough effect in the signal ratio in the repeat runs, not every such curve was filed as active; the % refers to the signal ratio)
Progesterone receptor (Homo sapiens), sequence (P06401 whole entry, looked up): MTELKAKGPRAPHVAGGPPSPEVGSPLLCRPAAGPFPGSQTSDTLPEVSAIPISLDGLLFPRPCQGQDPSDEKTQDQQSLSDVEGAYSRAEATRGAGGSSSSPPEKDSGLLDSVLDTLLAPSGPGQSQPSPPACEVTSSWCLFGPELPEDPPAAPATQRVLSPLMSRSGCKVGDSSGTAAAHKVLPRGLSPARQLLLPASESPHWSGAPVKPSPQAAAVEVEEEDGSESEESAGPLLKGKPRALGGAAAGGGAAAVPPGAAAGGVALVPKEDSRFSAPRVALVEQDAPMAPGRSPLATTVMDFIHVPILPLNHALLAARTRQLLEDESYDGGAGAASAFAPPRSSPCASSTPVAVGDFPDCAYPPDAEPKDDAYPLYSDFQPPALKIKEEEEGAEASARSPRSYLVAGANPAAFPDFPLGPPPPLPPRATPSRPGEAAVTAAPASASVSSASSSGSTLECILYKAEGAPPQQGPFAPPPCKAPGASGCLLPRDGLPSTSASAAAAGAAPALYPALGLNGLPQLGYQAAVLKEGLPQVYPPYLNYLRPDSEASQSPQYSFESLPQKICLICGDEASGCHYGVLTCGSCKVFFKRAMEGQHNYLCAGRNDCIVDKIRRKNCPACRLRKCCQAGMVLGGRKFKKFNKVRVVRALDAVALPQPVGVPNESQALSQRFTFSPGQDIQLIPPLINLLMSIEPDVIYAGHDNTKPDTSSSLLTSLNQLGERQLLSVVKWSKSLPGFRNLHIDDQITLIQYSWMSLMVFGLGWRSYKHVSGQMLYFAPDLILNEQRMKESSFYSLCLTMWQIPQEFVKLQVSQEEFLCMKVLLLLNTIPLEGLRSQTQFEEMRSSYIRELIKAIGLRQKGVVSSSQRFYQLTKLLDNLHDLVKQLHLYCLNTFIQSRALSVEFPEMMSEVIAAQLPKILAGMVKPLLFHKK
How it was run: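 Read-out is fluorescence from the LiveBLAzer B/G FRET substrate, cleaved by a UAS-controlled beta-lactamase in PR-UAS-bla HEK293T cells after 16 hr exposure to compound plus 1 nM promegestone (final), followed by 2 hr at room temperature.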

[7] = qHTS assay to identify small molecule agonists of the progesterone receptor (PR) signaling pathway - cell viability counter screen (AID 1346799; calls by dose curve; also: nearly all actives have a fitted effect of over 45% in size)
How it was run: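 Luminescence from CellTiter-Glo, added after the beta-lactamase FRET read in the same wells, gave cytotoxicity in PR-UAS-bla HEK293T cells treated with compounds for 16 hr at 37C.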

[8] = qHTS assay to identify small molecule antagonists of the TGF-beta/Smad signaling pathway - cell viability counter screen (AID 1346824); also: nearly all actives have a fitted effect of over 50% in size
How it was run: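 Cytotoxicity counter-screen run in the same wells as the beta-lactamase Smad reporter read: CellTiter-Glo luminescence after 30 min at room temperature. HEK 293T SBE-bla cells had 5 hr compound exposure at 37 C with TGF-beta1 (0.25 ng/mL stock).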

[9] = qHTS assay to identify small molecule agonists of the TGF-beta/Smad signaling pathway - cell viability counter screen (AID 1346829); also: top concentration of the series differs between compounds; nearly all actives have a fitted effect of over 45% in size
How it was run: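 Luminescence from CellTiter-Glo, read after a 30 min room-temperature incubation, gives cell viability of SBE-bla HEK 293T cells treated 5 hr with compounds at 37 C.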

[10] = qHTS assay to identify small molecule agonists of the TGF-beta/Smad signaling pathway (AID 1346859; active = well fitted activation curve with a large enough effect in the signal ratio in the repeat runs, not every such curve was filed as active; the % refers to the signal ratio; also: series mostly up to about 77 µM)
How it was run: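 SBE-bla HEK 293T, 4,000 cells/well, plated o/n; cpd in DMSO, 5 hr, 37 C/5% CO2; B/G FRET substrate 2 hr RT; ex 405, em 460/530 nm.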

[11] = biological target: Thyrotropin-releasing hormone receptor (Homo sapiens) (UniProt P34981); test: qHTS assay to identify small molecule antagonists of the thyrotropin-releasing hormone receptor (TRHR) signaling pathway (AID 1346877; active = well fitted inhibition curve with a large enough effect in the repeat runs, not every such curve was filed as active; also: series mostly up to about 51 µM)
Thyrotropin-releasing hormone receptor (Homo sapiens), sequence (P34981 whole entry, looked up): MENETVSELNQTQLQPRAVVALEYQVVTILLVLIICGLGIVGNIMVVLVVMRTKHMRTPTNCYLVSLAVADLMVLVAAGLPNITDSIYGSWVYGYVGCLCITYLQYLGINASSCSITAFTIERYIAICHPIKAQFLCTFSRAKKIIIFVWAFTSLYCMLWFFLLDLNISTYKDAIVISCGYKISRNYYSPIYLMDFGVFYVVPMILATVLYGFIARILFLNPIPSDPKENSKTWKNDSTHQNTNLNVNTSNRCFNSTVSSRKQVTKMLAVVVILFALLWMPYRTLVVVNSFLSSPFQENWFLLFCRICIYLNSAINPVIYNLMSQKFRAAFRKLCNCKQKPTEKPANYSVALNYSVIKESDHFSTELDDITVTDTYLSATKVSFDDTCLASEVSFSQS
How it was run: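 Calcium signal in dye-loaded TRHR/HEK293 cells; compounds added 5 min before TRH (1 nM final); fluorescence monitored 3 min at 1 s steps.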

[12] = biological target: Thyrotropin-releasing hormone receptor (Homo sapiens) (UniProt P34981); test: qHTS assay to identify small molecule agonists of the thyrotropin-releasing hormone receptor (TRHR) signaling pathway (AID 1346891; calls by dose curve; also: series mostly up to about 58 µM)
How it was run: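 Intracellular calcium rise, read as fluorescence every second for 3 min, served as the agonist signal in dye-loaded HEK293 cells expressing TRHR; each compound ran at 15 concentrations in triplicate.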

[13] = biological target: Estrogen receptor (Homo sapiens) (UniProt P03372); test: qHTS assay to identify small molecule agonists of the estrogen receptor alpha (ER-alpha) signaling pathway in the presence of an antagonist (AID 1259383; calls by dose curve; also: top concentration of the series differs between compounds; nearly all actives have a fitted effect of over 15% in size)
Estrogen receptor (Homo sapiens), sequence (P03372 whole entry, looked up): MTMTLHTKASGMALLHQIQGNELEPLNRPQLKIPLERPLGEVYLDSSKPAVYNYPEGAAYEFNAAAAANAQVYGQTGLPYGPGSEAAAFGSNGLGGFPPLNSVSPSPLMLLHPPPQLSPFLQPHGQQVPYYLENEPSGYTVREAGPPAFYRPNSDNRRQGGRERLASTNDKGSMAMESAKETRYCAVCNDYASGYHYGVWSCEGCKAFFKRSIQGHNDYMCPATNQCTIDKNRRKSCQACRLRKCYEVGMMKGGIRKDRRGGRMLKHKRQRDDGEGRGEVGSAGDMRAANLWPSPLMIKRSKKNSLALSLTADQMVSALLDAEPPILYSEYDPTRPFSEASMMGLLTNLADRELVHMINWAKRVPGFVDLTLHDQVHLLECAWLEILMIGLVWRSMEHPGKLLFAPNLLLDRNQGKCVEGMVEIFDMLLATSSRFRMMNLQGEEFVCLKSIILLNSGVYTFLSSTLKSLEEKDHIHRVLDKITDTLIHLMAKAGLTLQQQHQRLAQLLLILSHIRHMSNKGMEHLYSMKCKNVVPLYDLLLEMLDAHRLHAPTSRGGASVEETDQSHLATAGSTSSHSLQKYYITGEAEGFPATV
How it was run: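 Luminescent ERE-luciferase reporter, VM7Luc4E2 cells (endogenous ER-alpha); 10.0nM ICI-182,780 final; 15-point compound titration; 22hr at 37C; ONE-Glo, 30min RT.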

[14] = qHTS assay to identify small molecule antagonists of the progesterone receptor (PR) signaling pathway - cell viability counter screen (AID 1346798);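 also: HEK293T PR-UAS-bla cells stimulated with the agonist R5020; series mostly up to about 92 µM; nearly all actives have a fitted effect of over 50% in size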
How it was run: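 HEK293T PR-UAS-bla, 2% charcoal-stripped FBS; 4 hr pre-plate; cpd + R5020, 16 h 37C; LiveBLAzer read first; then CellTiter-Glo 30 min RT, luminescence.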

[15] = qHTS assay to identify small molecule agonists or antagonists of the thyroid stimulating hormone receptor (TSHR) signaling pathway - wild type cell line counter screen (AID 1259384; calls by dose curve)
How it was run: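 Counter screen in untransfected Hek293: compounds (15-point titration, triplicate) plus phosphodiesterase inhibitor Ro20-1724 added after 18 h plating; 30 min RT. Intracellular cAMP via competitive d2/cryptate immunoassay, 1 h incubation.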

[16] = biological target: Thyrotropin receptor (Homo sapiens) (UniProt P16473); test: qHTS assay to identify small molecule antagonists of the thyroid stimulating hormone receptor (TSHR) signaling pathway (AID 1259385; calls by dose curve; also: nearly all actives have a fitted effect of over 20% in size)
Thyrotropin receptor (Homo sapiens), sequence (P16473 whole entry, looked up): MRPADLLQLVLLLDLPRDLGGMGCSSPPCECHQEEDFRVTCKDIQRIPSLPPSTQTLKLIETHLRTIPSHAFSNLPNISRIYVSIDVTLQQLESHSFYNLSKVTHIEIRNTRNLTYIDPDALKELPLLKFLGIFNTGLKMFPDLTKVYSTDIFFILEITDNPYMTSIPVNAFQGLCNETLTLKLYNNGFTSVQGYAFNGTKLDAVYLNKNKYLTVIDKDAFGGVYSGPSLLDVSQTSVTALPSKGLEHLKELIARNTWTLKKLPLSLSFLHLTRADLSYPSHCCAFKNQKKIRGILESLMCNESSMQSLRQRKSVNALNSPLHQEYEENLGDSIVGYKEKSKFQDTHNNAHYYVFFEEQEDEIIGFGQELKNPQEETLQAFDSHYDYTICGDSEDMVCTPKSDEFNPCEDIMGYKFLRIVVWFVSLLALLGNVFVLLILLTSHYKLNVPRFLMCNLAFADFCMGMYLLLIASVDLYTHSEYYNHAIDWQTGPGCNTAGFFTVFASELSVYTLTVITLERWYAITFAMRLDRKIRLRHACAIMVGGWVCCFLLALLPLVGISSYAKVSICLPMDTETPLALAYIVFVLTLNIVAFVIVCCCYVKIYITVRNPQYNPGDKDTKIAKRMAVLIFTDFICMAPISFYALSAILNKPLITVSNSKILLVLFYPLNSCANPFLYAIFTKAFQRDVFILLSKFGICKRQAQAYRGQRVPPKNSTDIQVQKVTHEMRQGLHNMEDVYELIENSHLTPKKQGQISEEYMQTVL
How it was run: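 Antagonist mode: compound-treated TSHR-expressing HEK293 cells were stimulated with 1.5 ng/mL TSH (final) in presence of Ro20-1724 for 30 min at RT. HTRF cAMP detection after 1 h; each compound tested at 15 concentrations, triplicate.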

[17] = biological target: Progesterone receptor (Homo sapiens) (UniProt P06401); test: qHTS assay to identify small molecule agonists of the progesterone receptor (PR) signaling pathway (AID 1346784; calls by dose curve; also: nearly all actives have a fitted effect of over 30% in size)
How it was run: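 Beta-lactamase reporter read-out: after 16 hr compound treatment at 37C and a further 2 hr at room temperature with LiveBLAzer B/G FRET substrate, fluorescence was measured in PR-UAS-bla HEK 293T cells grown in 2% charcoal-stripped serum.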
% is scaled to controls: 0 for no effect and ±100 for the full control effect.

C[N+]1(CC2COC(c3ccccc3)(c3ccccc3)O2)CCCCC1 (stereo not given)
inactive: activity change, negative = inhibition [1] -10.9% [at 19 µM] | activity change, negative = cytotoxicity [2] 4% [at 19 µM] | activity change, negative = cytotoxicity [3] 12% [at 19 µM] | activity change, negative = cytotoxicity [4] 0.56% [at 19 µM] | activity change, negative = cytotoxicity [5] 7.11% [at 19 µM] | activity change, negative = inhibition [6] 3.69% [at 18.9 µM] | activity change, negative = cytotoxicity [7] -1.98% [at 19 µM] | viability change, negative = cytotoxic [8] 7.39% [at 15.8 µM] | activity change, negative = cytotoxicity [9] -19% [at 15.8 µM] | activation [10] 1.32% [at 15.8 µM] | activity, negative = inhibition [11] 1.31% [at 10.5 µM] | activation [12] 10.8% [at 11.8 µM]

C[N+]1(C)CCCC(OC(=O)C(O)(c2ccccc2)c2ccccc2)C1 (stereo not given)
inactive: Potency [1] | Potency [2] | Potency [3] | outcome [4] | outcome [13] | Potency [5] | Potency [6] | Potency [14] | Potency [7] | outcome [8] | outcome [9] | outcome [10]

O=C(O)CCCC[P+](c1ccccc1)(c1ccccc1)c1ccccc1
inactive: Potency [1] | Potency [2] | Potency [3] | outcome [4] | outcome [13] | outcome [15] | outcome [16] | Potency [5] | Potency [6] | Potency [14] | Potency [7] | outcome [8] | outcome [9] | outcome [10]

NC(N)=NCCN1CCCCCCC1
inactive: activity change, negative = inhibition [1] 18.5% [at 0.349 µM] | activity change, negative = cytotoxicity [2] -1.24% [at 0.35 µM] | activity change, negative = cytotoxicity [3] 2.58% [at 0.349 µM] | activity change, negative = cytotoxicity [4] 9.29% [at 0.349 µM] | cAMP activity change [15] 3.9% [at 0.349 µM] | activity change, negative = inhibition [16] -0.745% [at 0.349 µM] | activity change, negative = cytotoxicity [5] 3.85% [at 0.349 µM] | activity change, negative = inhibition [6] 0.475% [at 0.348 µM] | activity change, negative = cytotoxicity [14] -0.514% [at 0.348 µM] | activity change, negative = cytotoxicity [7] 0.507% [at 0.349 µM] | viability change, negative = cytotoxic [8] 2.08% [at 0.29 µM] | activity change, negative = cytotoxicity [9] -17.1% [at 0.29 µM] | activation [10] 0.678% [at 0.29 µM]

COc1ccc2cc1Oc1cc3c(cc1OC)CC[N+](C)(C)[C@H]3Cc1ccc(cc1)Oc1c(OC)c(OC)cc3c1[C@@H](C2)[N+](C)(C)CC3
inactive: Potency [1] | Potency [2] | Potency [3] | outcome [4] | outcome [13] | outcome [15] | outcome [16] | Potency [5] | Potency [17] | Potency [6] | Potency [14] | Potency [7] | outcome [8] | outcome [9] | outcome [10] | outcome [11] | Potency [12]

CCOc1ccc2nc(S(N)(=O)=O)sc2c1
inactive: Potency [1] | Potency [2] | Potency [3] | outcome [4] | outcome [13] | outcome [16] | Potency [5] | Potency [17] | Potency [14] | Potency [7] | outcome [8] | outcome [9] | outcome [10] | outcome [11] | Potency [12]

NC(=O)N[C@@H](CCC(=O)O)C(=O)O
inactive: Potency [1] | Potency [2] | Potency [3] | outcome [15] | outcome [16] | Potency [5] | Potency [17] | Potency [6] | Potency [14] | Potency [7] | outcome [8] | outcome [10]
